Measured values: ChEMBL document CHEMBL2218924, “A broad activity screen in support of a chemogenomic map for kinase signalling research and drug discovery” (Biochem J, 2013)

How the values were obtained:
[1] = target: T1, Serine/threonine-protein kinase 3 (Homo sapiens) (UniProt Q13188); conditions: at 1 µM
T1 sequence (whole entry): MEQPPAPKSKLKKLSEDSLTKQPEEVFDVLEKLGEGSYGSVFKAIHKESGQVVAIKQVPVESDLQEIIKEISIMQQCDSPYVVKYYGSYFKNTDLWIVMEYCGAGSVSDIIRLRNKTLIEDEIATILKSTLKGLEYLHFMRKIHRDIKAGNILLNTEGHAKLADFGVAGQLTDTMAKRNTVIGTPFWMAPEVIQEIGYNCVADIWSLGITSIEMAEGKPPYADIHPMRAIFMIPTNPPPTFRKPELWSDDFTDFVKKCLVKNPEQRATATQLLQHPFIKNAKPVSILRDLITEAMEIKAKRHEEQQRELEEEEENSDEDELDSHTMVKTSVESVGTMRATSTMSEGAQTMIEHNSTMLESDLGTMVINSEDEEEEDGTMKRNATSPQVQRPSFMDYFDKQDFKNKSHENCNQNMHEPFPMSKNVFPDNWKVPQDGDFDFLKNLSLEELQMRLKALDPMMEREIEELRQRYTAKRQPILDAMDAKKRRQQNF

[2] = target: T1, Serine/threonine-protein kinase 3 (Homo sapiens); conditions: at 10 µM
[3] = target: Serine/threonine-protein kinase 24 (Homo sapiens) (UniProt Q9Y6E0); conditions: at 1 µM
[4] = target: Serine/threonine-protein kinase 24 (Homo sapiens) (UniProt Q9Y6E0); conditions: at 10 µM
[5] = target: T2, Tyrosine-protein kinase Mer (Homo sapiens) (UniProt Q12866); conditions: at 1 µM
T2 sequence (whole entry): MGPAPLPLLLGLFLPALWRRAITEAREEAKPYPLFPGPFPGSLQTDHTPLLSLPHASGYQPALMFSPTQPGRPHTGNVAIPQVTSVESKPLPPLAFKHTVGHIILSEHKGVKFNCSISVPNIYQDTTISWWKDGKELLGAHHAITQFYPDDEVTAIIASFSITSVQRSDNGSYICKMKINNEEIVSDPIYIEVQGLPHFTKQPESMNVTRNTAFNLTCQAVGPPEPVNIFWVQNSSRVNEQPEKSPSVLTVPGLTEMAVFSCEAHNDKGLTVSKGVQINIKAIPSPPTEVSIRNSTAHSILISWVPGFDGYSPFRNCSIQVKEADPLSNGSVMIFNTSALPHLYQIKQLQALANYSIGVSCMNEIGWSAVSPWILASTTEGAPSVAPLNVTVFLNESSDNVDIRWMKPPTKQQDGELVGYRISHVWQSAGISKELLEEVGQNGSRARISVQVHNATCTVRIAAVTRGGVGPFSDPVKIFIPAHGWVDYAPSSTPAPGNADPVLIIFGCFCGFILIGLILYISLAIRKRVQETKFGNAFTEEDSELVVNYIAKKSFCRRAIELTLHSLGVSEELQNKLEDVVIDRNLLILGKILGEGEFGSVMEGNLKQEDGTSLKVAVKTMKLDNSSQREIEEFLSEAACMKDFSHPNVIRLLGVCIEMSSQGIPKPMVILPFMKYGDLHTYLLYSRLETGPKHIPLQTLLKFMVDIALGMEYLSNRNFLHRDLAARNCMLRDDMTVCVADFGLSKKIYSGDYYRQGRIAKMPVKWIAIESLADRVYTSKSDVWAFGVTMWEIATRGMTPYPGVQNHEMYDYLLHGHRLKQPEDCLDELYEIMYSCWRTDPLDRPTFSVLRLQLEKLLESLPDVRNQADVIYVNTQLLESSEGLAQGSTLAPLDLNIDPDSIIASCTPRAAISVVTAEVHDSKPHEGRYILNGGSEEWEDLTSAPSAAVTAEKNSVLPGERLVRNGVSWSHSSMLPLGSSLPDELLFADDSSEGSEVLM

[6] = target: T2, Tyrosine-protein kinase Mer (Homo sapiens); conditions: at 10 µM
[7] = target: MAP kinase-interacting serine/threonine-protein kinase 2 (Homo sapiens) (UniProt Q9HBH9); conditions: at 1 µM
[8] = target: MAP kinase-interacting serine/threonine-protein kinase 2 (Homo sapiens) (UniProt Q9HBH9); conditions: at 10 µM
[9] = target: T3, Muscle, skeletal receptor tyrosine-protein kinase (Homo sapiens) (UniProt O15146); conditions: at 1 µM
T3 sequence (whole entry): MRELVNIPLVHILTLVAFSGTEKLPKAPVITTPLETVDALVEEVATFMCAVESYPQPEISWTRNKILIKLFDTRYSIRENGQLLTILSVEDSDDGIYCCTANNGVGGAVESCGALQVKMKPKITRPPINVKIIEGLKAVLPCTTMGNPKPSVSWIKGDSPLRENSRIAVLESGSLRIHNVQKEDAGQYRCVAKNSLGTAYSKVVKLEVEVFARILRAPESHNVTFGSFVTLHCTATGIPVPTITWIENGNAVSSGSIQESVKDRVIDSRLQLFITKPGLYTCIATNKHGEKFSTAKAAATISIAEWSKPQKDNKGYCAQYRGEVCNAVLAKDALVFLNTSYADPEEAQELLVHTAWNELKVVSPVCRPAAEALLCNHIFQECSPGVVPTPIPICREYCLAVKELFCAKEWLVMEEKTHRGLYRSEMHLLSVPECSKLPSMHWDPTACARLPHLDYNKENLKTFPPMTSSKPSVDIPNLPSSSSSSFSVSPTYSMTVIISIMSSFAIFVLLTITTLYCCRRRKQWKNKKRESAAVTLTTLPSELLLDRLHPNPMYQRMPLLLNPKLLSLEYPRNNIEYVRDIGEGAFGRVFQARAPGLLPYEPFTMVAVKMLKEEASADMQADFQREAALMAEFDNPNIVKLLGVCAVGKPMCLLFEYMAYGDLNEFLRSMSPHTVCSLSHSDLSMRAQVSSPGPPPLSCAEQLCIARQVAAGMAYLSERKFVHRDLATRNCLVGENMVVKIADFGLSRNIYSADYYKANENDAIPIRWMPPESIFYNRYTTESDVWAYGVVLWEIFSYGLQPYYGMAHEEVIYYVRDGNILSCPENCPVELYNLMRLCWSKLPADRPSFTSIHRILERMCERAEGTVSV

[10] = target: T3, Muscle, skeletal receptor tyrosine-protein kinase (Homo sapiens); conditions: at 10 µM
[11] = target: T4, Serine/threonine-protein kinase Nek11 (Homo sapiens) (UniProt Q8NG66); conditions: at 1 µM
T4 sequence (whole entry): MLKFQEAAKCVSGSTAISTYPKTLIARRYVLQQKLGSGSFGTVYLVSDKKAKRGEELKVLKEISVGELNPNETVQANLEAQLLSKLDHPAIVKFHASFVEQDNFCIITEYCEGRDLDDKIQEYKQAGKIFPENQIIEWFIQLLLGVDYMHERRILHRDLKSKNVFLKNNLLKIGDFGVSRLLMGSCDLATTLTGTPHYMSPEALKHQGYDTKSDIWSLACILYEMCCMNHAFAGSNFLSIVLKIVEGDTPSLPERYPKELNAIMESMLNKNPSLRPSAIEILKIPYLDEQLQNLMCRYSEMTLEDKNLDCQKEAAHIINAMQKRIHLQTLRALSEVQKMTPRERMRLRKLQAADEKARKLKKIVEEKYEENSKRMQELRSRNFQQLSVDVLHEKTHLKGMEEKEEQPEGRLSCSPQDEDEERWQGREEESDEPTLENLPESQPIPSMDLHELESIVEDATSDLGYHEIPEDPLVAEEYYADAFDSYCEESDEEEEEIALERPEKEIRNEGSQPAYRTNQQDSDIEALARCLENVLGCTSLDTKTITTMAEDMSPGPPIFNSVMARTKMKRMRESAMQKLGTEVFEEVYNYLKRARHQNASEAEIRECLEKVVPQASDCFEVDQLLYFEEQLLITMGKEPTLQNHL

[12] = target: Serine/threonine-protein kinase tousled-like 2 (Homo sapiens) (UniProt Q86UE8); conditions: at 1 µM
[13] = target: Serine/threonine-protein kinase tousled-like 2 (Homo sapiens) (UniProt Q86UE8); conditions: at 10 µM
[14] = target: Hepatocyte growth factor receptor (Homo sapiens) (UniProt P08581); conditions: at 1 µM
[15] = target: Hepatocyte growth factor receptor (Homo sapiens) (UniProt P08581); conditions: at 10 µM
[16] = target: T4, Serine/threonine-protein kinase Nek11 (Homo sapiens); conditions: at 10 µM
[17] = target: T5, Serine/threonine-protein kinase Nek2 (Homo sapiens) (UniProt P51955); conditions: at 1 µM
T5 sequence (whole entry): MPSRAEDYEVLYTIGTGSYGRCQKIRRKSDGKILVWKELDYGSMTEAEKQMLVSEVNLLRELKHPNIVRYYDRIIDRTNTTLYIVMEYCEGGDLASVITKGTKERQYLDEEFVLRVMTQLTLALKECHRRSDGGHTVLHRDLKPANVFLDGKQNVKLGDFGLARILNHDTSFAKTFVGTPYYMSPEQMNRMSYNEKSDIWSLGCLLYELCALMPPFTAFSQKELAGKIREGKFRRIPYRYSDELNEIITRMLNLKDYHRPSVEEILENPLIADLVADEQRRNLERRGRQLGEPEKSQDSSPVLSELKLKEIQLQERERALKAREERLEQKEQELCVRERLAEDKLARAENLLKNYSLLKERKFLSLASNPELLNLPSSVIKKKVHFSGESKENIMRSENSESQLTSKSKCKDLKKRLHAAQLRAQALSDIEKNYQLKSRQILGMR

[18] = target: T5, Serine/threonine-protein kinase Nek2 (Homo sapiens); conditions: at 10 µM
[19] = target: T6, Serine/threonine-protein kinase Nek3 (Homo sapiens) (UniProt P51956); conditions: at 1 µM
T6 sequence (whole entry): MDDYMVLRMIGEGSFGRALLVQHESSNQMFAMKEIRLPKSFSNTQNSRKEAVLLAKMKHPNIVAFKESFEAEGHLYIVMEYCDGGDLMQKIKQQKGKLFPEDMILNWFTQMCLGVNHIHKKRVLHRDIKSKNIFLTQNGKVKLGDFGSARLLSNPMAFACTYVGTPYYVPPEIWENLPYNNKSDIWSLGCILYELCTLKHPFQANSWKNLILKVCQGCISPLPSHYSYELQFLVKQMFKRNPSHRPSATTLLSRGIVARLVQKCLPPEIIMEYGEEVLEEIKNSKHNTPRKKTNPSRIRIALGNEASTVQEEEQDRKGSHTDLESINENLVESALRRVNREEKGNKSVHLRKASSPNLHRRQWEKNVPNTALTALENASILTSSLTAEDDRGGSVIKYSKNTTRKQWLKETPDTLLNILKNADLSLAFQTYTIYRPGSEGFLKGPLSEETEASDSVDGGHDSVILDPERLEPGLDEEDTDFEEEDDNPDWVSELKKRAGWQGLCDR

[20] = target: T6, Serine/threonine-protein kinase Nek3 (Homo sapiens); conditions: at 10 µM

Hepatocyte growth factor receptor (Homo sapiens), sequence (P08581 whole entry): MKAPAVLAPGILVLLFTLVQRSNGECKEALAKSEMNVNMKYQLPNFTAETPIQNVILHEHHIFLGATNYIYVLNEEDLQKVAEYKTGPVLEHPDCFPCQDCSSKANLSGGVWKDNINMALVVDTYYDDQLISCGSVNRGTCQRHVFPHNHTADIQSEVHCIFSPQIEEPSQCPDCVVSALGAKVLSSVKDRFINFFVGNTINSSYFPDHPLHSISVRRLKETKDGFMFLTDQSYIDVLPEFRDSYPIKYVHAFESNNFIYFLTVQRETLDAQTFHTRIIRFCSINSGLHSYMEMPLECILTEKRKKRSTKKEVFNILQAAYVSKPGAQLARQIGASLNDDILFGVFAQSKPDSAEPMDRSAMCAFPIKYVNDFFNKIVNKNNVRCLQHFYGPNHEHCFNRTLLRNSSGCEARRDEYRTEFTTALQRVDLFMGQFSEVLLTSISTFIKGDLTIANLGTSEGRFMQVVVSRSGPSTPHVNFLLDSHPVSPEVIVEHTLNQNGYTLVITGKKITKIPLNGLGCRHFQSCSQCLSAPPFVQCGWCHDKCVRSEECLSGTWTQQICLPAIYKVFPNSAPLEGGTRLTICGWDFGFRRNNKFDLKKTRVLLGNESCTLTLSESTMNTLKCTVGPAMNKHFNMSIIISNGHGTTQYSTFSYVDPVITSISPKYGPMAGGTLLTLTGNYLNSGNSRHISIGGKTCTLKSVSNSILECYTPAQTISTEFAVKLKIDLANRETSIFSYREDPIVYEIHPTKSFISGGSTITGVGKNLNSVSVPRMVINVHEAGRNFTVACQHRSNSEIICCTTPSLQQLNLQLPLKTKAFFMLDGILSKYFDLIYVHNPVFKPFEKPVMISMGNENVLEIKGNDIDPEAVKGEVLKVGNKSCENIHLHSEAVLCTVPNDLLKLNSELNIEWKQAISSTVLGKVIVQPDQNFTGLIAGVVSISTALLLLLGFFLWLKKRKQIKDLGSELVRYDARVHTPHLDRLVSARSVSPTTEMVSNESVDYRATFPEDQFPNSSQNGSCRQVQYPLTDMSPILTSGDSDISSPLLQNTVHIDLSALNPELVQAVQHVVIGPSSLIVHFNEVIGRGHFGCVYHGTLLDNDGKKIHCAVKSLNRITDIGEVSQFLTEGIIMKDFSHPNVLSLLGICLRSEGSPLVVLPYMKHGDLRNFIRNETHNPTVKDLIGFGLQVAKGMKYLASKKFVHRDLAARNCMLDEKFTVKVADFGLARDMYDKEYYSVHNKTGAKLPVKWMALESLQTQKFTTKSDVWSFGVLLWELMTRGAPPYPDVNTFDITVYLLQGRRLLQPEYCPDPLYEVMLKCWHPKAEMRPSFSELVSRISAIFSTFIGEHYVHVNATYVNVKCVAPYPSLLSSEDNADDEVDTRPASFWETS
MAP kinase-interacting serine/threonine-protein kinase 2 (Homo sapiens), sequence (Q9HBH9 whole entry, looked up): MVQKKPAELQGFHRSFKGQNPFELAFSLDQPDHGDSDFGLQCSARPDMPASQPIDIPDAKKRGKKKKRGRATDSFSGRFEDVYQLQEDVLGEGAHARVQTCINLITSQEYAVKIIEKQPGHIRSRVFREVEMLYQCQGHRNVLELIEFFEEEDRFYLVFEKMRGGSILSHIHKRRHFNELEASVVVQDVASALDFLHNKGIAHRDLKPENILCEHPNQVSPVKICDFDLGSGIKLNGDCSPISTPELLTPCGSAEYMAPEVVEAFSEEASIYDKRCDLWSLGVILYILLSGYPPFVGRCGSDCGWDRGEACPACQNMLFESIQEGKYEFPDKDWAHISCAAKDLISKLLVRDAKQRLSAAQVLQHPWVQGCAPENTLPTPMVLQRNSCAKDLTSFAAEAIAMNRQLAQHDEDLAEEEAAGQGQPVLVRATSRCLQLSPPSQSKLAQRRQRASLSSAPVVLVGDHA
Serine/threonine-protein kinase tousled-like 2 (Homo sapiens), sequence (Q86UE8 whole entry, looked up): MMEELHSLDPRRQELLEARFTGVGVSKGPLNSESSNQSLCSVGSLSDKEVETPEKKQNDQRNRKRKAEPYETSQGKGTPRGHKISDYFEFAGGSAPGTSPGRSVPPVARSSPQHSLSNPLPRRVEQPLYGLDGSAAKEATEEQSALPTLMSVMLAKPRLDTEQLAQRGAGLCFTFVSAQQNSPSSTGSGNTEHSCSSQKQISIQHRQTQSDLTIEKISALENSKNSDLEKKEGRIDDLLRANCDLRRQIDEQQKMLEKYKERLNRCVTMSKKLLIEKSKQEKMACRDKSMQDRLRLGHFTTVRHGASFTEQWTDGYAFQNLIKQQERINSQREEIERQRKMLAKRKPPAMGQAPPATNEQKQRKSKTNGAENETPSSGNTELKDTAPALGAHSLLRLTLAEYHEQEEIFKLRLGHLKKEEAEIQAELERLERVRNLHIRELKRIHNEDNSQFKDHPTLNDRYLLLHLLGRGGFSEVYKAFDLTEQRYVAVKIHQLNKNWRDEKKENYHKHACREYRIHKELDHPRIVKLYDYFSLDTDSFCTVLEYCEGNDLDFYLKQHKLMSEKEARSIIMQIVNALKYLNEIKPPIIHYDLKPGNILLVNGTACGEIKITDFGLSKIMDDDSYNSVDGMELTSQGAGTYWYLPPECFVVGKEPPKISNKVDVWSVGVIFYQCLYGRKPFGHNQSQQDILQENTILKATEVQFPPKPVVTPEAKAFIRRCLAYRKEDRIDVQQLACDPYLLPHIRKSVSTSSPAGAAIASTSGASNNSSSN
Serine/threonine-protein kinase 24 (Homo sapiens), sequence (Q9Y6E0 whole entry, looked up): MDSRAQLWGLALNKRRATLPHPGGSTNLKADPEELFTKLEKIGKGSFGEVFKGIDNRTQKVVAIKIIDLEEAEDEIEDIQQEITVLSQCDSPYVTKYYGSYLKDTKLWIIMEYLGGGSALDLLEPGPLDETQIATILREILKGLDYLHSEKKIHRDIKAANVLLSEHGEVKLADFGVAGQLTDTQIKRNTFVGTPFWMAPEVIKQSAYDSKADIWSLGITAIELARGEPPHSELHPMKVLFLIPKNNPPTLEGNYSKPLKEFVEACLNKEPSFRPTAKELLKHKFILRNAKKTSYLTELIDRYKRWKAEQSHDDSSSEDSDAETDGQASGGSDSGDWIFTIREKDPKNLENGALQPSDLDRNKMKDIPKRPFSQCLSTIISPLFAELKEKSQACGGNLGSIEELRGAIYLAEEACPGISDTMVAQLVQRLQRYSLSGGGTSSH

SMILES	residual activity [1] [%]	residual activity [2] [%]	residual activity [3] [%]	residual activity [4] [%]	residual activity [5] [%]	residual activity [6] [%]	residual activity [7] [%]	residual activity [8] [%]	residual activity [9] [%]	residual activity [10] [%]	residual activity [11] [%]	residual activity [12] [%]	residual activity [13] [%]	residual activity [14] [%]	residual activity [15] [%]	residual activity [16] [%]	residual activity [17] [%]	residual activity [18] [%]	residual activity [19] [%]	residual activity [20] [%]
COc1cc2nccc(Oc3ccc(NC(=O)Nc4cc(C)on4)c(Cl)c3)c2cc1OC	68	28	118	78	7	4	105	64	17	3	77	104	100							
Cn1sc(=O)n(Cc2ccccc2)c1=O	98	97	71	70	96	98	97	89	73	86	43	84	80	141	95	62	95	87	83	97
O=C1Cc2c([nH]c3ccc([N+](=O)[O-])cc23)-c2ccccc2N1	71	21	51	47					70	72	74					79				
CSc1nc(-c2ccc(F)cc2)c(-c2ccnc(NC(C)c3ccccc3)c2)[nH]1 (stereo not drawn)	101	74	99	78		79		95	98	81	83			125	82	54	99	102	95	90
Nc1nc(Nc2ccc(S(N)(=O)=O)cc2)nn1C(=O)c1c(F)cccc1F	34	4	61	6		1	95	66		20	56	68	17	45	10		96	70		71
COc1ccc(Cl)cc1NC(=O)Nc1cc(C)nc2ccccc12			70	83					97	71	79	97	95	89	80	93	78	86		
CC(C)N(CCC(=O)c1ccc2ccccc2c1)Cc1ccccc1			62	72				87	87	79		86	80		79		81	88		
O=C1C(Cl)=C(N2C(=O)CCC2=O)C(=O)c2ccccc21		83	78	79	90	92	102	94	76	84	41	94	95		95	33	93	89	74	87
Nc1ncnc2c1cnn2-c1ccccc1		93	68	84	101	92	56	22		88	79			98	85	88	83	99		91
NC(=O)Nc1sc(-c2ccc(F)cc2)cc1C(N)=O			38	6	54	9	72	24	62	15	25	72	27			5	87	58	69	48
O=C(O)/C=C/c1cc(Br)c(Br)c(Br)c1Br			105	85	104	94	74		106	98	85	101	93	93	84	54			81	108
COc1ccc(CNC(=O)Nc2ncc([N+](=O)[O-])s2)cc1			69	80					68	67	51		74			66				
Nc1nccc(-c2c(-c3ccc(F)cc3)ncn2C2CCNCC2)n1			82	82	67	24		82			68			114	82	77				
NC(=O)c1cccc(-c2cc(Nc3ccc(OC(F)(F)F)cc3)ncn2)c1			74	93			91	54												
CCCCc1c(-c2ccc(OC)cc2)[nH]c2nccnc12		68	70	60	68	80			88	87	80	87	86	118		81		83	87	
Oc1cccc(-c2nc(N3CCOCC3)c3oc4ncccc4c3n2)c1			75	74		93					98		95	121	133	98			117	69
